Experimental data published in PubChem BioAssay AID504690 (Sanford-Burnham Center for Chemical Genomics, 2011).
The campaign covered roughly 350,000 compounds. About 2,700 (0.77%) were called active. For the sample, actives were picked, then their nearest neighbours and some compounds at random. A number with no mark means an inactive call.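 How the source made its calls: active means inhibition reaching at least a set limit at 20 µM in the primary screen (cut at about 59% in these data); inactive means the rest.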

Test system: glucose-6-phosphate dehydrogenase-6-phosphogluconolactonase (Plasmodium falciparum 3D7)
Test: PfG6PD enzyme inhibitors, primary screen, biochemical, fluorescence intensity, uHTS (AID 504690);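 further: 0% = DMSO wells with substrate and 100% = DMSO wells lacking glucose-6-phosphate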
Settings: PfGluPho enzyme, NADPH resazurin-diaphorase fluorescence; at 20 µM; active compounds read high

Compound | inhibition
COc1cccc(C(=O)Nc2c3c(nn2-c2cccc(C)c2C)CS(=O)(=O)C3)c1OC | 8.42%
N/C(=N\OS(=O)(=O)c1cccc([N+](=O)[O-])c1)c1ccncc1 | -9.59%
COc1cccc(-n2c(=S)sc3c(=O)n(-c4ccccc4OC)c(SCC4OCCO4)nc32)c1 | 22.9%
CCN(c1ccc2c(c1)OCO2)S(=O)(=O)c1cc(Br)cc2c1N(C(=O)C1CC1)CC2 | 32.5%
CC(C)C(c1nnnn1C1CCCC1)N1CCN(c2ccccc2F)CC1 (centres undefined) | 1.8%
O=C1Nc2cc(C(=O)N3CCC(N4CCCCC4)CC3)ccc2S/C1=C\c1ccccc1 | -9.66%
CC1CCCN(C(=O)Cn2c(=O)oc3cc(S(=O)(=O)N4CCCCC4C)ccc32)C1 (centres undefined) | -4.91%
CC1CN(C(=S)Nc2ccc(S(N)(=O)=O)cc2)CC(C)O1 (centres undefined) | 13.9%
CC12CCCCC1=CC(=O)CC2 (centres undefined) | 10.3%
COCCNC(=O)NC(=O)COC(=O)C1(c2ccc(Cl)cc2)CC1 | 8.76%
C=CCOc1ccc(Cl)cc1CNCCCN1CCOCC1 | -22.9%
NC(=O)CSc1nnc(NC(=O)c2ccc(Br)o2)s1 | 21.1%
C=C(C)CNC(=S)N/N=C/c1ccccc1OCC(=O)O | 3.17%
COc1cc(C(F)(F)F)c(C(=O)N(C)c2ccc(Cl)cc2)cn1 | 5.85%
Nc1ccc2[nH]c(=S)sc2c1 | 74.7% (active)
CC1CCCN(S(=O)(=O)c2ccc(N(C(=O)c3cnccn3)C(C(=O)NC3CCCCC3)c3cccs3)cc2)C1 (centres undefined) | 13.2%
NC(=O)c1c(NC(=O)CSc2nnc(-c3ccco3)n2N)sc2c1CCCC2 | 7.61%
COc1cc2ccccc2cc1C(=O)Nc1ccccc1C | -15.2%
O=C1OC(Oc2ccc(Br)cc2)(c2ccccc2)c2ccccc21 (centres undefined) | 69.2% (active)
O=c1c2ccccc2nnn1CSc1nc2sc3c(c2c(=O)n1CC1CCCO1)CCC3 (centres undefined) | 13.2%
COc1ccccc1C(=O)N1CCNC(=O)C1CC(=O)Nc1ccc(Cl)cc1 (centres undefined) | -0.83%
O=C(CCc1ccc(O)cc1)NN=Cc1cc(Br)ccc1O | -4.92%
O=C(CSc1ccc(C(F)(F)F)cc1[N+](=O)[O-])NCCOc1ccccc1 | 4.59%

Compound | inhibition
O=c1oc2ccccc2cc1-c1cn(-c2ccccc2)c(=S)[nH]1 | 64% (active)
CCOc1cccc(/C=N/N2C(=O)CSC2=S)c1O | 60.8% (active)
CCOC(=O)C(NC(=O)CC(C)C)(Nc1sc2c(c1C(N)=O)CCCC2)C(F)(F)F (centres undefined) | -8.45%
O=C(Nc1cccc(Cl)c1)Nc1ccccc1NS(=O)(=O)c1cccs1 | -1.49%
CCOc1ccccc1Nc1ccc(C(=O)O)cc1[N+](=O)[O-] | -28.7%
CN1C2CCC1CC(NC(=O)c1ccc([N+](=O)[O-])cc1)C2 (centres undefined) | -5.81%
O=C(C1CCN(S(=O)(=O)c2ccc(Br)s2)CC1)N1CCN(C2CCCCC2)CC1 | 3.65%
CCc1ccccc1NC(=O)CN(C)C(=O)COc1ccc(C)nc1[N+](=O)[O-] | -20.3%
CCOC(=O)CSc1nnc(NC(=O)c2cccc(S(=O)(=O)N3CCCC3)c2)s1 | -21.8%
CCCN(CCC)C(=O)C1c2ccccc2Oc2ccccc21 | -24.1%
CCOc1ccc(/C(O)=C2\C(=O)C(=O)N(c3ccc(OC)cc3)C2c2ccccc2[N+](=O)[O-])cc1 (centres undefined) | -3.26%
N#Cc1cnn2cc(CCN3CCOCC3)c(-c3ccc(F)cc3)nc12 | -4.2%
COc1cc(C(=O)CCc2ccc3c(c2)OCO3)cc(OC)c1OC | 31.9%
COC(=O)CCc1sc(Nc2ccc(Br)cc2)nc1-c1ccc(OC)cc1 | 64.3% (active)
CCc1ccc(NC(=O)C(=O)NNC(=O)c2cccs2)cc1 | -15.6%
O=C(c1ccc(Br)o1)N(c1ccccn1)C1CCCCC1 | -15.9%
COc1ccc(Cl)cc1NC(=O)CN(C)C(=O)c1cc2ccccc2cc1OC | 11.4%
CCCOC1CCCN(C(=O)c2cc(COc3cncc(Cl)c3)on2)C1 (centres undefined) | 3.11%
C=CCn1c(SCC(N)=O)nnc1-c1cc2c(s1)CCC(CC)C2 (centres undefined) | 2.97%
O=C(c1ncn2c1c(=O)[nH]c1ccccc12)N1CCc2ccccc2C1 | 8.24%
O=C(CCC(=O)OCC(F)(F)C(F)F)NCc1ccccc1 | 1.98%
O=C(Nc1nc(-c2ccncc2)cs1)C1COc2ccccc2O1 (centres undefined) | 82.1% (active)
C/C(=C\c1ccco1)CN1CCC(N2CCC(C(=O)N3CCOCC3)CC2)CC1 | -6.22%

Compound | inhibition
CCc1cccc(C)c1NC(=O)COC(=O)CNC(=O)c1cccs1 | 4.68%
CCCCn1nc(C(=O)Nc2ccc(S(=O)(=O)Nc3ncccn3)cc2)c2ccccc2c1=O | -8.76%
CC(C)C(c1nnnn1C1CCCCC1)N1CCN(C(=O)c2ccco2)CC1 (centres undefined) | -12.7%
Brc1ccc(C2=CC(c3ccco3)n3ncnc3N2)cc1 (centres undefined) | 23.3%
O=C(Nc1ccc(N2CCOCC2)c(Cl)c1)c1ccc(S(=O)(=O)N2CCOCC2)cc1 | 0.32%
CCN(CC)c1ccc2oc(=O)c(C)nc2c1 | 94.1% (active)
COc1ccc(-n2cnc3cc(NCc4ccco4)ccc32)cc1 | 23.7%
CCOC(=O)N1CCC(NC(=O)c2ccc3nc(N4CCOCC4)sc3c2)CC1 | -2.75%
Cc1ccc(NC(=O)Cn2sc3ccccc3c2=O)cc1 | 125% (active)
COCc1cc(C)nc2sc3c(=O)n(-c4cccc5ccccc45)nnc3c12 | -2.51%
CN1CCc2nc(SC(C(=O)O)c3ccccc3)c(C#N)c(-c3cccs3)c2C1 (centres undefined) | 33.9%
CN(C)c1cccc(C(=O)N2CCC(n3nccc3NC(=O)C3CCOC3)CC2)c1 (centres undefined) | 3.81%
CC1(C)NC(=O)N(CC(=O)N2CCN(S(=O)(=O)c3ccccc3F)CC2)C1=O | -13.8%
CC(=O)Nc1ccc(CC#N)cc1 | -8.66%
Cc1ccc(Nc2nc(CSc3nnnn3-c3ccccc3)cc(=O)[nH]2)cc1 | 2.74%
OC(CNC1CCCC1)COc1ccc(F)cc1 (centres undefined) | 11.3%
O=C(COC(=O)c1cccc(Cl)c1)NC1CCCCCCC1 | 17.2%
COC(=O)CCCC1=CC2=CC(=O)C(C)(OC(=O)c3cccs3)C(=O)C2=CN1CC(C)C (centres undefined) | 61.6% (active)
C/C(CC(=O)NC(C)c1ccccc1)=N\NC(N)=S (centres undefined) | 6.14%
O=C(COc1ccccc1)Nc1nonc1NC(=O)COc1ccccc1 | 71.2% (active)
CC(C)CCC(=O)Nc1cc(S(=O)(=O)N2CCOCC2)ccc1N1CCCC1 | 10.5%
CCN(CCCCOC(=O)c1ccc(OC)c(OC)c1)C(C)Cc1ccc(OC)cc1 (centres undefined) | -1.86%
Cc1ccc(C2CC(c3cccc(Br)c3)n3nc(N)nc3N2)cc1 (centres undefined) | 18%

Compound | inhibition
CNC(=O)c1sc(Nc2ccc(OCc3ccccc3)cc2)nc1C | 19.4%
Cc1ccc(C)c(NS(=O)(=O)c2c(C)[nH]c(C)c2C(=O)N2CCCCC2)c1 | -16.2%
Cc1ccc(CSc2ccc(S(=O)(=O)N3CCCCC3)cn2)cc1 | 10.9%
COc1cc(C2CC(=O)N3CN(Cc4ccccc4)CSC3=C2C#N)ccc1OCc1ccccc1 (centres undefined) | 61.5% (active)
Cc1ccccc1-c1cc(C(=O)NCc2cccs2)n(CC2CC(c3cccnc3)=NO2)n1 (centres undefined) | 1.18%
CCOc1ccc(NS(=O)(=O)c2ccc(Cl)c(C(=O)N(C)Cc3cccnc3)c2)cc1 | -26.1%
O=C(CN1CCN(c2ccc(O)cc2)CC1)Nc1cc(S(=O)(=O)N2CCOCC2)ccc1Cl | 73.8% (active)
O=C(N/N=C\c1cccc(Br)c1)c1ccccc1-n1cccc1 | 77.6% (active)
COc1ccc(Cl)cc1-n1c(=S)sc2c(=O)n(-c3ccc(F)cc3)c(SCC(=O)O)nc21 | 86.6% (active)
Cc1c(-c2ccccc2)n[nH]c1C(=O)N=Nc1c(O)[nH]c2ccccc12 | 88.8% (active)
COc1ccccc1CN1CC(C(=O)NCCc2cn[nH]c2)CCC1=O (centres undefined) | -1.62%
CC[C@@H](C)[C@@H]1CN([C@@H](C)CN2CCC[C@H]2CN2C(N)=NC[C@H]2C(C)C)C(=N)N1CCc1ccc(Cl)c(Cl)c1 | -10.9%
CCOc1ccc(NS(=O)(=O)c2ccc(C(=O)NCC3CCCO3)cc2)cc1 (centres undefined) | 9.67%
C=CC(=O)Nc1ccc(Nc2ccnc(Nc3ccc(N4CCN(C)CC4)cc3)n2)cc1 | 77.4% (active)
CC1CCCCC1NC(=O)CCS(=O)(=O)c1ccc2c(c1)NC(=O)CO2 (centres undefined) | 4.88%
O=c1[nH]c2ccccc2n2c(-c3ccccc3)nnc12 | 102% (active)
Cc1ccc2c(c1)NCC(C(=O)NC1CCC(C)CC1)O2 (centres undefined) | 18.8%
O=C1/C(=C\c2ccc([N+](=O)[O-])cc2)CS(=O)(=O)C/C1=C/c1ccc([N+](=O)[O-])cc1 | 77.6% (active)
Cc1cc(C)c2[nH]c(=O)c(CN(Cc3ccccc3)C(=S)NCCCN(C)C)cc2c1 | -9.85%
CC[C@]12c3[nH]c4cc(CCC(=O)N(C)C)ccc4c3CCN1C(=O)[C@@H](CC(=O)NCC13CC4CC(CC(C4)C1)C3)C[C@@H]2C(=O)N1CCN(C(=O)C2CC2)CC1 | 0.29%
